# Screening results deposited in PubChem BioAssay by National Center for Advancing Translational Sciences (NCATS).
# FUS suppressor: rescues growth of FUS-expressing yeast; S. cerevisiae FUS-expressing, growth rescue, OD600, 24 h; Potency, µM (titrated, usually from 76.6 µM), most hits filed as activators; 0.24% of 390,000 active; AID 1347120;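 also: plate controls were DMSO vehicle for no effect and reference control for full effect; nearly all actives have a fitted effect of over 55% in size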
#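 Quantitative HTS measuring growth restoration of FUS-toxic yeast. Galactose-induced cells (OD 0.005) were exposed 24hr at 30C to compounds at several concentrations, then absorbance at 600 nm was recorded.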
# aSyn rescue: inhibitors of alpha-synuclein toxicity in yeast; 0.14% of 370,000 active; AID 652106; Potency, µM (doses to about 46.1 µM), without a hit: at the highest dose growth rescue (activation), most hits filed as activators; Yeast expressing alpha-synuclein, growth rescue, BacTiter-Glo, 24 h; also: % of control where 0% means no effect; nearly all actives have a fitted effect of over 65% in size
#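 Rescue of yeast growth: cells expressing toxic alpha-synuclein, induced in galactose at OD600 0.02, incubated with compound 24 h at 30 C. ATP luminescence quantified growth; inhibitors of toxicity appear as activators.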
# BCR signal inh: blocks chronic active B-cell receptor signaling. ABC-DLBCL IkBa-CBG/CBR reporter, luminescence ratio, 4 h. Potency, µM (top dose mostly 46.1 µM), without a hit: at the highest dose activity change, negative = inhibition, actives largely listed as inhibitors. 0.05% of 340,000 active; active = well fitted inhibition curve with a large enough effect in the signal ratio, with a control signal flat, not every such curve was filed as active; inconclusive = small, poorly fitted or top-dose-only effect, or effect the other way, or a change in a side signal; the % refers to the signal ratio;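 also: plate controls were basal doxycycline-induced cells for no effect and cells given 10 µM MG132 for full effect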
#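 TMD8 ABC-DLBCL cells carrying doxycycline-inducible green luciferase fused to IkappaBalpha plus unfused red luciferase were exposed to compounds (up to 46 uM) for 4 hrs at 37C. Activity came from the overlap-corrected green/red luminescence ratio.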
# Abeta rescue: restores growth of yeast expressing A-beta42 peptide. yeast expressing A-beta42, growth rescue, OD600, 48 h; response scale: 0% DMSO, 100% iron-clioquinol control. Potency, µM (top dose mostly 46.1 µM), actives largely listed as activators. 0.063% of 410,000 active. AID 1347071; also: nearly all actives have a fitted effect of over 55% in size
#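 Growth rescue measured by 600 nm absorbance after 48 h yeast culture at 30 C with compound. Values normalized between DMSO and an equimolar ferric chloride plus clioquinol control.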
# uPA surface inh: cell surface uPA generation inhibition; cell surface uPA generation assay, qHTS; Potency, µM (top dose mostly 38.3 µM), for the others: at the top dose activity change, negative = inhibition, usual class: inhibitors; 0.31% of 330,000 active; AID 540303; active = well fitted inhibition curve with a large enough effect; inconclusive = small, poorly fitted or top-dose-only effect; inactive = no such curve, though single readings can be large or run the other way; tested in mouse RAW 264.7 cells; also: % is scaled to controls: 0 for no effect and ±100 for the full control effect; nearly all actives have a fitted effect of over 55% in size
# TDP43 rescue: rescues yeast growth from TDP-43 toxicity | AID 652104 | Potency, µM (titrated, usually from 46.1 µM), inactives show at the top dose growth rescue (activation), usual class: activators | 1.8% of 410,000 active | TDP-43 expressing yeast growth rescue, BacTiter-Glo, 24 h; also: % of control where 0% means no effect; nearly all actives have a fitted effect of over 50% in size
#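 Yeast expressing TDP-43 (pregrown in raffinose, seeded at OD600=0.02 in galactose medium) exposed to compounds 24 hr at 30 deg C. Growth read by BacTiter-Glo luminescence; rescue of toxicity appears as increased signal.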
# * hit, by the source's call; i = inactive; ? = inconclusive; . = no result shown; [ ] = another dose, or the depositor's remark. Rows were chosen to be rich in hits. Some 2.3% of all compounds tested hit in one or more screens of this group. Unless noted, calls follow the shape of the dose curve; as a rule, active = well fitted curve in the direction sought with a large enough effect; inconclusive = small, poorly fitted or top-dose-only effect, or another doubt; inactive = no such curve, though single readings can be large; an effect the other way counts as inactive or inconclusive. Potency is read from the fitted curve at half-maximal effect.
SMILES,FUS suppressor,aSyn rescue,BCR signal inh,Abeta rescue,uPA surface inh,TDP43 rescue
O=C(NCC(c1ccco1)N1CCc2ccccc21)C(=O)Nc1ccccc1F (stereo unspecified),i,5%,-5%,i,?,?
CCc1ccc(OC)c(-c2csc(N)n2)c1,i,-23%,?,i,10%,16%
COc1ccc(N=C2SC(CC(=O)Nc3ccccc3)C(=O)N2CCc2ccccn2)cc1 (stereo unspecified),.,-2%,1%,i,0%,21%
O=C(N/N=C/c1cccc(Oc2ccccc2)c1)c1ccncc1,i,17%,-3%,i,3%,13µM*
N#CC(=C1C=CC(=NO)C(Cl)=C1)c1ccccc1,i,-10%,.,i,.,7.1µM*
Cc1cc(SCC(=O)NC(=O)NCc2ccco2)nc2c(C)cccc12,?,11µM*,-8%,i,-7%,-9%
FC(F)(F)c1cccc(-c2cncc(N3CCN(CCN4CCCC4)CC3)n2)c1,i,-5%,.,i,.,-2%
CC1CCc2c(C(=O)NCCN3CCOCC3)csc2C1 (stereo unspecified),i,-6%,18%,i,3%,-20%
O=C(CCl)Nc1cccc(-c2cnc3ccccc3n2)c1,i,6%,?,i,-13%,13µM*
COC(=O)c1ccc(OCC2c3cc(OC)c(OC)cc3CCN2C(=O)COc2ccc(Cl)cc2)cc1 (stereo unspecified),i,?,2%,i,.,0%
COc1ccc(NC(=O)CN(C)CC(=O)Nc2ccc(Cl)cc2[N+](=O)[O-])cc1,i,-21%,?,i,-7%,-9%[9.22 µM]
COc1ccc(Cl)cc1NS(=O)(=O)c1ccc2[nH]c3c(c2c1)CCCC3,i,.,.,i,.,13µM*
COC(=O)C1CSC2c3ccccc3C(=O)N12 (stereo unspecified),i,0%,.,i,-1%,0%
O=C(Nc1ccc(Br)cc1)O[C@@H]1CC[C@@]23CCCN2C(=O)CCC[C@H]3C1,i,.,.,.,.,.
Cc1ccccc1S(=O)(=O)Nc1nc2ccccc2nc1N1CCOCC1,i,4%,4%,i,-2%,18µM*
CCCc1cc(=O)oc2cc(OCc3ccc(C(=O)O)cc3)ccc12,i,3%,-16%,i,-4%,2.5µM*
Cc1ccccc1C(=O)NCCCCc1ccccc1,i,-6%,?,i,-2%,-1%
Cn1c(NCC(O)c2ccccc2)nc2c1c(=O)n(Cc1ccc(Cl)cc1)c(=O)n2C (stereo unspecified),i,-5%,2%,i,1%,-14%
Cc1cc(Nc2cccc(Cl)c2)nc2ccc(NC(=O)c3cccnc3)cc12,i,.,.,i,.,24%
CC(=O)Nc1cccc(C(=O)Nc2ccccc2N2CCOCC2)c1,i,1%,?,i,.,-14%
Fc1cccc(F)c1CSc1nc2ccccc2[nH]1,i,-7%,-2%,i,-6%,13µM*
Oc1ccc(Cl)cc1CNC1CCCCC1,i,-4%,.,i,-4%,-26%
CCOC(=O)c1[nH]c2cc(OC)c(OC)cc2c1NC(=O)c1ccc2c(c1)OCO2,i,3%,0%,i,.,-9%
COC(=O)c1ccc(CSc2nnc(Nc3ccc(OC)cc3)s2)o1,i,0%,0%,i,-1%,14%
CCCC(=O)N1CCC1(C)C(=O)Nc1ccc(-n2cccc2)cc1 (stereo unspecified),i,3%,.,i,.,20µM*
SMILES,FUS suppressor,aSyn rescue,BCR signal inh,Abeta rescue,uPA surface inh,TDP43 rescue
COc1cccc(/C=C2\SC(N3CCC(C)CC3)=NC2=O)c1OC,i,1%,-11%,i,-18%,?
CCOC(=O)c1ccc(N2CCOCC2)c(NC(=O)c2nccnc2C(=O)O)c1,i,-3%,1%,i,3%,-8%
CC1Cc2ccccc2N1c1ncnc(N)c1[N+](=O)[O-] (stereo unspecified),i,15%,?,i,?,11µM*
COc1ccc(N/C=C/C(=O)c2ccccc2)cc1,i,0%,?,i,10µM*,-4%
FC(F)Oc1ccc(NC(=S)NC2CCCCCCC2)cc1,i,-9%,7%,11µM*,1%,24%
Cc1cc2ncc(-c3ccc(Cl)cc3)c(N)n2n1,i,-5%,-4%,i,3.5µM*,16%
Cc1cccc(N2CC(C(=O)Nc3nnc(SCc4ccccn4)s3)CC2=O)c1 (stereo unspecified),18µM*,3%,7%,i,8%,-1%
COc1ccc(/C=C/C(=O)N2CCCc3ccccc32)cc1,.,-1%,?,i,-1%,20µM*
COc1ccccc1N1CCN(C(=O)c2cc(-c3ccc(C)cc3)on2)CC1,i,-13%,6%,i,5%,?
Clc1ccc(-c2nc3ccc(Br)cn3c2Cc2ccsc2)cc1,i,-17%,.,i,.,35µM*
O=C(COC(=O)c1cnccn1)NCCc1ccc(Cl)cc1,i,-2%,-4%,i,0%,-8%
O=C(O)c1cc2ccccc2[nH]1,i,10%,.,i,2%,23%
Cc1ccc(-c2ccccc2)n1-c1ccc(C(=O)O)cc1,i,-26%,?,i,-5%,13µM*
COc1cc([N+](=O)[O-])cc2sc(NC(C)=O)nc12,i,-4%,?,i,10µM*,2%
Nc1c(-c2ccccc2)cnc2cc(-c3ccccc3)nn12,i,-24%,?,i,?,-8%
O=C(COC(=O)/C=C/c1ccc(C(F)(F)F)cc1)NCC1CCCO1 (stereo unspecified),i,7%,-4%,i,-1%,25µM*
CCN(CC)S(=O)(=O)c1ccc(Cl)c(C(=O)Oc2cccc(-c3cnc4ccccc4n3)c2)c1,.,3%,.,i,4%,14%
O=C(NC(=S)Nc1cccc2cccnc12)c1ccccc1,i,0%,?,i,0%,15%
COC(=O)c1c(NC(=O)c2ccccc2C(=O)O)sc2c1CCC2,i,6%,?,i,-6%,-18%
Cc1ccc(Cc2c(-c3ccccc3)nc3c4ccccc4ccn23)cc1,?,1%,.,i,.,14µM*
CCC(=O)N1CCN(c2ccc(Cl)cc2NC(=O)c2ccc([N+](=O)[O-])o2)CC1,i,9%,4%,i,-8%,-10%
COc1ccc([N+](=O)[O-])cc1NC(=O)C(C)Sc1ccc(C)cc1 (stereo unspecified),.,9%,?,i,3%,13µM*
C=C1c2nc3ccccc3n2C=C(c2ccc(C)cc2)N1c1ccccc1,.,-26%,.,i,-9%,14µM*
